# Columns and labels:
# Assay in all cases: DAPPL (digital affinity profiling via proximity ligation, sequencing); 10 mM Tris-HCl pH 7.5, 50 mM NaCl, 1 mM DTT, 4% glycerol, room temperature, 30 min; GST-TFs on glutathione beads, 16-mer random dsDNA library, 0.1% formaldehyde crosslink after washing; high values mean tight binding
# Conditions in all cases: protein: recombinant; tags: N-terminal GST; dsDNA, one strand shown
# GABPA = molecular target: T1, GABPA (Homo sapiens, UniProt Q06546 1-454)
# T1 sequence: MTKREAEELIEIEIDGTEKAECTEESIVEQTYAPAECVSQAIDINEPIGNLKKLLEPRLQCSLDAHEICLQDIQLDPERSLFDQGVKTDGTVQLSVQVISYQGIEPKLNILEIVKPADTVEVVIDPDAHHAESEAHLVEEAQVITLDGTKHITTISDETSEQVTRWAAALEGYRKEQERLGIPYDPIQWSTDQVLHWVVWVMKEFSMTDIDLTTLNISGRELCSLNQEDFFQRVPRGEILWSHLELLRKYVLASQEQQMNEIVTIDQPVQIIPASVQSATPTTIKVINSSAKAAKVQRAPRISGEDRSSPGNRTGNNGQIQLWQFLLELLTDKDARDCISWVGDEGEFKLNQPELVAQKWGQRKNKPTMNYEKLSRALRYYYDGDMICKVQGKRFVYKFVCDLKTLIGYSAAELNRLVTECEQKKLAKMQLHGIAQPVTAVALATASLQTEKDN
# Method in brief: (§1)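 Beads coated with glutathione captured GST-fused human transcription factors that had been expressed in yeast, and the factors were then given DNA barcodes and pooled with a tag-only sample. The pools were incubated with 200 nmole of a random double-stranded 16-mer DNA library in Tris/NaCl/DTT/glycerol buffer for 30 min at room temperature, washed, crosslinked with 0.1% formaldehyde and proximity-ligated with BsaI/T4 ligase at 37 °C for 1 h. PCR amplification and Illumina NextSeq500 sequencing came last. Binding signal is each hexamer's read frequency for a factor divided by its frequency for the tag-only sample.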
# ELF1 = ELF1 (Homo sapiens, UniProt P32519 1-619)
# Chain of ELF1 (P32519 whole entry): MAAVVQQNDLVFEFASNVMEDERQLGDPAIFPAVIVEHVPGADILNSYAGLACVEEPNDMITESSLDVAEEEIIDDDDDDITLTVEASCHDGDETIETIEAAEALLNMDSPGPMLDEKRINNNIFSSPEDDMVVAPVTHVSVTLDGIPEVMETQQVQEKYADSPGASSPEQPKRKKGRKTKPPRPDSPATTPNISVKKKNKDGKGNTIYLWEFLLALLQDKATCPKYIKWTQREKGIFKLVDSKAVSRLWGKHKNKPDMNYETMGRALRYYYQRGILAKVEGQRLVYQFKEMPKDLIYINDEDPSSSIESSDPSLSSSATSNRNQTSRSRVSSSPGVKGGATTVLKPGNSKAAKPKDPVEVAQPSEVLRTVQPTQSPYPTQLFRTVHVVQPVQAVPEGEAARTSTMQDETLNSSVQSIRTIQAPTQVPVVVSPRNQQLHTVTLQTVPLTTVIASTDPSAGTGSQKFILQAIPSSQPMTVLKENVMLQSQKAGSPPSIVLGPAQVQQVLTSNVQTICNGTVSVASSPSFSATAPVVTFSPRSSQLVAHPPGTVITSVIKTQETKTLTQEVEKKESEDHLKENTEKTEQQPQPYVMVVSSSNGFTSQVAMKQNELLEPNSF
# Method in brief: as §1
# EHF = molecular target: T2, EHF (Homo sapiens, UniProt Q9NZC4 1-300)
# T2 sequence: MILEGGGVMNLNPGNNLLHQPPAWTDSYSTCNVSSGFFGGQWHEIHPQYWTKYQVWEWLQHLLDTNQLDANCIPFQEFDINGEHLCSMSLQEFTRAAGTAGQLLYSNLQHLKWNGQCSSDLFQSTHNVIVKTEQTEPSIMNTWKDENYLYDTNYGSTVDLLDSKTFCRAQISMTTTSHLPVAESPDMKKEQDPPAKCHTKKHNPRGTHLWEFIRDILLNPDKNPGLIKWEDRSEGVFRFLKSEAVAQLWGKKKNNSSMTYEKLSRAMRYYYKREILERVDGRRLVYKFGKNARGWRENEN
# Method in brief: as §1
# ETV5 = ETV5 (Homo sapiens, UniProt P41161 1-510)
# Chain of ETV5 (P41161 whole entry): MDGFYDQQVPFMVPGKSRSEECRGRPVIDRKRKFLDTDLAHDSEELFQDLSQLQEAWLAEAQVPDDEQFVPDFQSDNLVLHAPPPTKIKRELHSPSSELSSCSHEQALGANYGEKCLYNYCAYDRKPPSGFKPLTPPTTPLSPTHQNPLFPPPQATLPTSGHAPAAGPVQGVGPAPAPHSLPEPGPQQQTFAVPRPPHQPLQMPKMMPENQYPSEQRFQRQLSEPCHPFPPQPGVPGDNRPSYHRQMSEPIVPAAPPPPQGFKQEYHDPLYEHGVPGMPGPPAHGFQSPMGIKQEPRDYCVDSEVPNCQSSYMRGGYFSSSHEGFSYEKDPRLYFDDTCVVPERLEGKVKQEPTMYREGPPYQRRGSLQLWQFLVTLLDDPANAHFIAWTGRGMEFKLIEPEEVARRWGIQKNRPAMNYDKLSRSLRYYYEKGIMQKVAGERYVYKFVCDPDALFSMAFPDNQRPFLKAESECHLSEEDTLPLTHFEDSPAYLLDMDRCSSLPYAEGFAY
# Method in brief: as §1
# ELF3 = molecular target: T3, ELF3 (Homo sapiens, UniProt P78545 1-371)
# T3 sequence: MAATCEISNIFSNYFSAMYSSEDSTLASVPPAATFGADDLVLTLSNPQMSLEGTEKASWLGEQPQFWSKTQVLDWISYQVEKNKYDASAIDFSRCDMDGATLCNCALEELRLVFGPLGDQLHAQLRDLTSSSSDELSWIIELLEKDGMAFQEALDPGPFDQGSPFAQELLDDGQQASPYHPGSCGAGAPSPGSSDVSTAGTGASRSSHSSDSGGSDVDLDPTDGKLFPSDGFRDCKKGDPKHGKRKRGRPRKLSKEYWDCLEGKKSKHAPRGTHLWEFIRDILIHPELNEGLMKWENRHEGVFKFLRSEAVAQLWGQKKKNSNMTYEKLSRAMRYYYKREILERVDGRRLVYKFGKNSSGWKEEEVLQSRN
# Method in brief: as §1
# ETV1 = ETV1 (Homo sapiens, UniProt P50549 1-477)
# Chain of ETV1 (P50549 whole entry): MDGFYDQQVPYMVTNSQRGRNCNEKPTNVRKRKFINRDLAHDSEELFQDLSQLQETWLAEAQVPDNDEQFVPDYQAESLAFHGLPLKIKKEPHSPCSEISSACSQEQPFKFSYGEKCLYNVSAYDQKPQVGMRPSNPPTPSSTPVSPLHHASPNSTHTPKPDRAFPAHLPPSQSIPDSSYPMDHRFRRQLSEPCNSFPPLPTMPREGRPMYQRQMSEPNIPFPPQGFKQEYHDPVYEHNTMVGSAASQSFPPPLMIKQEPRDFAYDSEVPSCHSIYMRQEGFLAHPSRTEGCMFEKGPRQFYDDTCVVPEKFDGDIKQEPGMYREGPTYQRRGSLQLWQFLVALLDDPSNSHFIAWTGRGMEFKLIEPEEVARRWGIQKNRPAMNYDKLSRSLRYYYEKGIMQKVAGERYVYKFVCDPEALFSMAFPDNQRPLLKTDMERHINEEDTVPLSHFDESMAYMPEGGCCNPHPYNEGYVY
# Method in brief: as §1
# ERF = molecular target: T4, ERF (Homo sapiens, UniProt P50548 1-548)
# T4 sequence: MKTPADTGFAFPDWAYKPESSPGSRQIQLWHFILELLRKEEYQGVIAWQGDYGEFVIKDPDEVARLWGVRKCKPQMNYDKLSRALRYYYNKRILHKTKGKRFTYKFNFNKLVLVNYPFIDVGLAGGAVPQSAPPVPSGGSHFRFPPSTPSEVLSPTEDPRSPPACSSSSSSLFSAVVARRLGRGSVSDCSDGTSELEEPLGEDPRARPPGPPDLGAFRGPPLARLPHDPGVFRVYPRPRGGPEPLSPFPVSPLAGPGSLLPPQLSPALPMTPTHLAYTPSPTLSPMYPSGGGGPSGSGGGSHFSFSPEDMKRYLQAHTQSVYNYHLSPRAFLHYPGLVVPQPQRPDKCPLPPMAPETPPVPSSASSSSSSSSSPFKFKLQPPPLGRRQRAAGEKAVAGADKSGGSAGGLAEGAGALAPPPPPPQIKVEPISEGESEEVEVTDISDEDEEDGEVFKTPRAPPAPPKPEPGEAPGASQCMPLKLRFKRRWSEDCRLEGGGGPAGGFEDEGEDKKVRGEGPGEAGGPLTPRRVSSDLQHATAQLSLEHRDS
# Method in brief: as §1
# ETV6 = ETV6 (Homo sapiens, UniProt P41212 1-452)
# Chain of ETV6 (P41212 whole entry): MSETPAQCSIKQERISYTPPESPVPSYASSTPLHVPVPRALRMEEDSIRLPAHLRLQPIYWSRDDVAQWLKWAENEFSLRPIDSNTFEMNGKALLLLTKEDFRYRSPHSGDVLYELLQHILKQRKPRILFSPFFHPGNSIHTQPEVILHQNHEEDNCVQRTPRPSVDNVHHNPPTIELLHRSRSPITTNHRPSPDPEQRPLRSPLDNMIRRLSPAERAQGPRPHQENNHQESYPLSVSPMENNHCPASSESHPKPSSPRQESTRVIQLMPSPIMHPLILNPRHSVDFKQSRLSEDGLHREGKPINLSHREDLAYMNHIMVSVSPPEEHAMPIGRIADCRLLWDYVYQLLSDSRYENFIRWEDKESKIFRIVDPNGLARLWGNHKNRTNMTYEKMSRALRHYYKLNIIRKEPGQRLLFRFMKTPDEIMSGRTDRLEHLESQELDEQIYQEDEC
# Method in brief: as §1
sequence,measurement,setting,value
CATAGC,binding signal,GABPA,"1.02 fold enrichment (6-mer frequency, TF over GST control)"
same,binding signal,ELF1,"1.02 fold enrichment (6-mer frequency, TF over GST control)"
same,binding signal,EHF,"1.01 fold enrichment (6-mer frequency, TF over GST control)"
same,binding signal,ETV5,"1.01 fold enrichment (6-mer frequency, TF over GST control)"
same,binding signal,ELF3,"1.1 fold enrichment (6-mer frequency, TF over GST control)"
same,binding signal,ETV1,"1.02 fold enrichment (6-mer frequency, TF over GST control)"
same,binding signal,ERF,"1.07 fold enrichment (6-mer frequency, TF over GST control)"
same,binding signal,ETV6,"1.02 fold enrichment (6-mer frequency, TF over GST control)"
